The source of these data is PubChem BioAssay (NCATS).

The target of assay [1] is Lysosomal acid glucosylceramidase (Homo sapiens) (UniProt P04062). The assay can be described thus: Glucocerebrosidase-p2 (AID 348; in the data active = potency below about 10 µM; note: potency is the fitted concentration of half-maximal effect). The following applies: purified GBA, blue fluorogenic substrate, 40 min. In outline: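 Normal human glucocerebrosidase (0.2 nM) with blue fluorogenic substrate (80 uM final) in citrate/phosphate pH 5.9 with 10mM sodium taurocholate, 0.01% tween-20; 40 min RT, NaOH/glycine stop; fluorescence Ex 365/Em 440; AC50 from a titration from 0.6 nM upwards.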
Sequence of Lysosomal acid glucosylceramidase (Homo sapiens) (P04062 whole entry, looked up): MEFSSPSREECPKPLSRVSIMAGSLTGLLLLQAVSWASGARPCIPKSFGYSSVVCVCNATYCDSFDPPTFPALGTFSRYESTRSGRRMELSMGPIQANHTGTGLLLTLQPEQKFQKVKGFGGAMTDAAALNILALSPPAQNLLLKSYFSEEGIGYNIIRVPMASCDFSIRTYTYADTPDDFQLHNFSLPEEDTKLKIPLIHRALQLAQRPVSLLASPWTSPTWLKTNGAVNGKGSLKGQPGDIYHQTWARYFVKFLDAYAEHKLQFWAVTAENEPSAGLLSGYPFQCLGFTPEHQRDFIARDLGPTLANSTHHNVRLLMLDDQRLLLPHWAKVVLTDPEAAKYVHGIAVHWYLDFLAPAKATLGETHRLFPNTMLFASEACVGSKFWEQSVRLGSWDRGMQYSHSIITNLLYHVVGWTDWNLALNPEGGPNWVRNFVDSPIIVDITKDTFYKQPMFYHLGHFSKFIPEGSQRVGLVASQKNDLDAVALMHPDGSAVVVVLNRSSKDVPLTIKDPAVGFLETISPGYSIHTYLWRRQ

Assay [2] deals with Glucocorticoid receptor (Homo sapiens) (UniProt P04150). The assay can be described thus: GR-GFP Redistribution (AID 450;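 active = compounds whose dose series gives a full or clear partial fitted curve of increased nuclear translocation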; note: potency is the fitted concentration of half-maximal effect). The note with it: U2OS GR-GFP nuclear translocation, laser cytometry, 2 h.
Sequence of Glucocorticoid receptor (Homo sapiens) (P04150 whole entry, looked up, the tested form may be a part): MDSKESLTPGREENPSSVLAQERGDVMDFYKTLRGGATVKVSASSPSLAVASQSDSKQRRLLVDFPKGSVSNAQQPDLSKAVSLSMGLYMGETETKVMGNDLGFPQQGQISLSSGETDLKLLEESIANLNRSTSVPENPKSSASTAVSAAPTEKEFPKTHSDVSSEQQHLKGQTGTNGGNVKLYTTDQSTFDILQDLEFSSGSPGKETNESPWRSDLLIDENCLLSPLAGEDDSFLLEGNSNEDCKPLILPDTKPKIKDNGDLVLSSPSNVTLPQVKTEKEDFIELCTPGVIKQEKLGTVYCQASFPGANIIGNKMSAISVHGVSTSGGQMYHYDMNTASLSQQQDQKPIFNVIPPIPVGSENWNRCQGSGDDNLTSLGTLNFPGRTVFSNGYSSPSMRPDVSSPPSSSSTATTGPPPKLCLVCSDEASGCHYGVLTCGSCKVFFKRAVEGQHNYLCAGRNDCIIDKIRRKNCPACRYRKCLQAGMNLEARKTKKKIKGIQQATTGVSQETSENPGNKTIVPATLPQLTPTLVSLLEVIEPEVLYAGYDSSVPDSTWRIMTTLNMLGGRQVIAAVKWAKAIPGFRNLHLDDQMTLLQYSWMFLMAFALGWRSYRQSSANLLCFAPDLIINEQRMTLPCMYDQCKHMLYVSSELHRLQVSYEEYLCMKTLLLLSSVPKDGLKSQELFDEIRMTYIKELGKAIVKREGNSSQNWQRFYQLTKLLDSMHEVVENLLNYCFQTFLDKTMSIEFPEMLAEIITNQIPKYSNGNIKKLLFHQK
Assay [3] shares this target. The assay can be described thus: GR-EFC Redistribution (AID 451; calls by dose curve; note: potency is the fitted concentration of half-maximal effect). The following applies: CHO-K1 GR-EFC translocation, beta-gal luminescence, 2 h. In outline: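 CHO-K1 cells stably expressing nuclear-localized β-gal enzyme acceptor and GR fused C-terminally to the enzyme donor fragment; ligand-driven nuclear translocation restores β-gal by complementation. Compounds titrated up to 46 uM final, 2 h at 37 °C; luminescence read.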

The target of assay [4] is Mitogen-activated protein kinase 10 (Mus musculus) (UniProt Q61831). The assay can be described thus: JNK3 AlphaScreen Assay (AID 530; active = well fitted curve in either direction with a large enough effect, not every such curve was filed as active;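 note: kinase came from lysate of stimulated human HepG2 cells; signal reports phosphorylation of biotinylated GST-cJun 1-79 at Ser73 with 10 µM ATP; % is set by controls: 0 for no effect and ±100 for the full control effect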). The note with it: JNK3 lysate, c-Jun phosphorylation; series mostly up to 57.1 µM. The method, boiled down:
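Biotinylated GST-cJun(1-79) served as substrate for JNK3 in HepG2 lysates stimulated with IL-1beta and TNF-alpha. ATP was 10 uM final, pH 7.6. Ser73 phosphorylation was quantified by AlphaScreen (680 nm excitation).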
(Bead proximity is the source of the signal in Alpha formats.)

Assay [5] has as its target 3',5'-cyclic-AMP phosphodiesterase 4B (Homo sapiens) (UniProt Q07343). The assay can be described thus: qHTS Assay for Inhibitors of PDE-IV (AID 607; active = well fitted activation curve with a large enough effect in the main read-out, with a control signal flat, not every such curve was filed as active; note: % of control where 0% means no effect). The following applies: HEK293 ACTOne CNG channel cells, membrane potential fluorescence; series mostly up to 22.9 µM. In outline: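 The readout is membrane depolarisation from a cAMP-sensing CNG channel, detected with a potential dye at ex 535/em 590. Cells were HEK293-derived (endogenous PDE-IV) at 1000 cells/well, titrated up to 22.9 uM final.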
For orientation: Quantitative high-throughput screening tests each substance at several concentrations.

The target in assay [6] is Dual specificity protein kinase CLK4 (Homo sapiens) (UniProt Q9HAZ1). The assay can be described thus: qHTS Assay for Inhibitors of CDC-like Kinase 4 (Kinase-Glo Assay) (AID 1770). Note: nearly all actives have a fitted effect of over 65% in size. Note: potency is the fitted concentration of half-maximal effect. The note with it: recombinant Clk4, Kinase-Glo ATP depletion luminescence; series mostly up to 66.7 µM. In outline: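 25 nM Clk4 with 100 uM RS repeat peptide and 1 uM ATP (final) in Tris pH7.5, 10 mM MgCl2, 4.5 h at room temperature. Remaining ATP measured by Kinase-Glo luciferase luminescence.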
Sequence of Dual specificity protein kinase CLK4 (Homo sapiens) (Q9HAZ1 whole entry, looked up): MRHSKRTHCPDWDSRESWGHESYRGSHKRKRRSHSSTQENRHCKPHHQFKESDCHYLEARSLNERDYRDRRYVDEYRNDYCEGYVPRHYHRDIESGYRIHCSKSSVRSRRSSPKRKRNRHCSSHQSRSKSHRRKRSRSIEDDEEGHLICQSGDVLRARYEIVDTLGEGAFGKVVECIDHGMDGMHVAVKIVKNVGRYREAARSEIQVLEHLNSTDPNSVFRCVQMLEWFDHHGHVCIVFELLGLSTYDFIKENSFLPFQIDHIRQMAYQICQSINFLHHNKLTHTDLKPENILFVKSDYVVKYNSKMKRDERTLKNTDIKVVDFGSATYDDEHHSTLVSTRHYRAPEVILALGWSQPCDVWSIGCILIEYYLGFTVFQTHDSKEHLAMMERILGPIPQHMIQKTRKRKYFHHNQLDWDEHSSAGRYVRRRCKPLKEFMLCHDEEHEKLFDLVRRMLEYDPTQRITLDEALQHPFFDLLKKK

For assay [7] the target is unchanged. Kind of assay: qHTS Assay for Inhibitors of CDC-like Kinase 4 (ADP-Glo Assay) (AID 1771). Note: nearly all actives have a fitted effect of over 70% in size. Note: potency is the fitted concentration of half-maximal effect. The following applies: recombinant CLK4, ADP-Glo luminescence; series mostly up to 80 µM. The method, boiled down:
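25 nM Clk4, 100 uM RS peptide, 1 uM ATP (final); 2 mM MgCl2, 0.5 mM EGTA, 2.5 mM DTT, 0.01% Triton X-100; 1 hr RT. ADP-Glo readout: ATP depletion 45 min, conversion/luciferase 30 min, luminescence.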

The target is the same in assay [8]. The assay can be described thus: qHTS Assay for Inhibitors of CDC-like Kinase 4 (ADP-FP Assay) (AID 1795). Note: nearly all actives have a fitted effect of over 60% in size. Note: potency is the fitted concentration of half-maximal effect. The following applies: Transcreener ADP fluorescence polarization; series mostly up to 50 µM. In outline: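 Recombinant Clk4 (6.25 nM) phosphorylated 100 uM RS repeat peptide with 1 uM ATP in 25 mM Tris pH 7.5, 10 mM MgCl2, 0.5 mM EGTA, 2.5 mM DTT, 0.01% Triton X-100 for 1 h. ADP was detected by Transcreener ADP2 competitive fluorescence polarization after 30 min at room temperature.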

Assay [9] deals with Ubiquitin carboxyl-terminal hydrolase 1 (Homo sapiens) (UniProt O94782). Kind of assay: Inhibitors of USP1/UAF1: Pilot qHTS (AID 504865).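 Note: rhodamine fluorescence freed from ubiquitin-rhodamine substrate followed over time; top concentration of the series differs between compounds; % is set by controls: 0 for no effect and ±100 for the full control effect; nearly all actives have a fitted effect of over 35% in size.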 The following applies: purified USP1/UAF1, Ub-rhodamine cleavage fluorescence; series mostly up to 54.9 µM. The method, boiled down:
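USP1/UAF1 complex at 1 nM preincubated 15 min at room temperature with compound, then Ub-Rho substrate added at 150 nM final. Fluorescence (480/540 nm) read kinetically in 50 mM HEPES pH 7.8, 0.5 mM EDTA, 1 mM TCEP, 0.1 mg/ml BSA, 0.01% Tween-20.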

Assay [10] is described as follows: Primary qHTS for small molecule stabilizers of the endoplasmic reticulum resident proteome: Secreted ER Calcium Modulated Protein (SERCaMP) assay (AID 1508630). Note: % is set by controls: 0 for no effect and ±100 for the full control effect. The following applies: SH-SY5Y GLuc-SERCaMP (Gaussia luciferase released on ER calcium loss) secretion, thapsigargin, luminescence; series mostly up to 38.4 µM. In outline: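 The SH-SY5Y reporter protocol was run at 3 concentrations up to 38.3 uM (primary) or 11 concentrations (follow-up): 16 h compound, 100 nM thapsigargin for 4 h, then extracellular luciferase luminescence.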

Assay [11] can be described thus: NFAT Signaling Pathway (AID 444; active = well fitted curve in either direction with a large enough effect, not every such curve was filed as active;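 note: carbachol stimulus at about its EC50 of 1 µM final; % is set by controls: 0 for no effect and ±100 for the full control effect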). The note with it: Jurkat NFAT-bla M1, carbachol, beta-lactamase ratio, 5 h; at 7.69 µM (top of the series) unless noted. In outline: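 Jurkat cells carrying an NFAT-driven β-lactamase reporter and co-transfected muscarinic M1 receptor were treated with compound plus carbachol (1 uM final, an EC50 level) for 5 h at 37 °C. CCF4 loading followed for 1 h at RT; 460/530 nm ratio gave %activity.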

The nature of assay [12]: Stat Signaling Pathway (AID 446; active = well fitted curve in either direction with a large enough effect, not every such curve was filed as active;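 note: ME-180 cervical cancer cells given 40 pM IL-6 alongside compound; SIE-controlled beta-lactamase reporter measured as 460/530 nm FRET emission ratio; % is set by controls: 0 for no effect and ±100 for the full control effect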). The following applies: ME-180 SIE beta-lactamase reporter, IL-6 stimulated, 5 h; at 7.69 µM (top of the series) unless noted. In outline:
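Emission at 460 and 530 nm (excitation 405 nm) reports SIE-controlled beta-lactamase in ME-180 cells. Cells received compound with 40 pM IL-6 for 5 hrs at 37 C; data scaled between 300 pM IL-6 and 125 nM JAK-inhibitor controls.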

The target in assay [13] is Cytochrome P450 3A4 (Homo sapiens) (UniProt P08684). Kind of assay: qHTS Assay for Activators of Cytochrome P450 3A4 (AID 885). Note: nearly all actives have a fitted effect of over 65% in size. The following applies: recombinant CYP3A4, Luciferin-PPXE luminescence, 60 min; series mostly up to 57.1 µM. In outline:
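Activators are scored by enhanced luminescence from CYP3A4 conversion of luciferin-PPXE (25uM, equal to KM) to luciferin, after 60 min at RT with an NADPH-regenerating system.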

The nature of assay [14]: AP1 Signaling Pathway (AID 357; active = well fitted curve in either direction with a large enough effect, not every such curve was filed as active; note: % is set by controls: 0 for no effect and ±100 for the full control effect). The note with it: ME-180 AP-1-bla reporter, EGF-induced, beta-lactamase ratio, 5 h; at 7.69 µM (top of the series) unless noted. In outline:
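AP-1-bla ME-180 cells with beta-lactamase reporter under AP-1 response element, stimulated with EC50 EGF; compounds titrated, 5 hours at 37 degrees Celsius. CCF4 read at 460/530 nm ratio; positive and negative modulators judged by AC50.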

Assay [15] has as its target Cytochrome P450 1A2 (Homo sapiens) (UniProt P05177). Kind of assay: p450-cyp1a2 (AID 410; calls by dose curve; note: potency is the fitted concentration of half-maximal effect;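 for activity change, negative = inhibition: -100% = full effect of reference inhibitor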). The following applies: recombinant CYP1A2, luciferin-ME demethylation, luminescence; series mostly up to 57 µM. The method, boiled down: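 20nM CYP1A2, 100uM Luciferin-ME (=Km), 100mM KPO4; cpd 10 min RT; +NADPH regen, 60 min RT; stop/detect 20 min; luminescence. Normalized to furafylline 57 uM = full inhibition.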

A short description of assay [16]: qHTS Assay for Identification of Small Molecule Agonists for Hypoxia Response Element Signaling Pathway (AID 914; active = well fitted activation curve with a large enough effect in the signal ratio, with a control signal flat, not every such curve was filed as active; the % refers to the signal ratio; note: potency is the fitted concentration of half-maximal effect; for activation: % of control where 0% means no effect). The note with it: ME-180 (cervical carcinoma) HRE-bla reporter, beta-lactamase ratio, CoCl2, 17 h; activation: hits give high values. In outline:
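Read-out: CCF4 FRET ratio of 460nm to 530nm emission (excitation 405nm) after 2.5 hours at room temperature, taken from HRE-bla ME-180 cells that had been exposed to compound and EC50 CoCl2 for 17 hours.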

Assay [17] deals with Cytochrome P450 2D6 (Homo sapiens) (UniProt P10635). The assay can be described thus: qHTS Assay for Inhibitors and Substrates of Cytochrome P450 2D6 (AID 891). Note: potency is the fitted concentration of half-maximal effect; nearly all actives have a fitted effect of over 60% in size. The note with it: recombinant CYP2D6, luciferin-ME EGE luminescence; series mostly up to 57.1 µM. The method, boiled down: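 Luminescent read-out of luciferin formed by 5 nM human CYP2D6 demethylating 30 uM Luciferin-ME EGE (Km level) over 60 min at room temperature after NADPH regeneration addition. Data normalized to full inhibition by 1.43 uM quinidine.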

Assay [18] has as its target Cytochrome P450 2C19 (Homo sapiens) (UniProt P33261). The assay can be described thus: qHTS Assay for Inhibitors and Substrates of Cytochrome P450 2C19 (AID 899). Note: potency is the fitted concentration of half-maximal effect; nearly all actives have a fitted effect of over 60% in size. The note with it: recombinant CYP2C19, luciferin-H EGE luminescence; series mostly up to 57.1 µM. The method, boiled down:
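NADPH-dependent conversion of Luciferin-H EGE (10uM, at KM) by 5nM enzyme in 50mM KPO4, 60 min at 37C following 10 min compound preincubation. Stopped with luciferin detection buffer; luminescence read after 20 min.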

Each structure is given as a SMILES string. Values without a mark were called inactive. Results filed as inconclusive are left out. Active and inactive are the calls of the source. Unless noted, calls come from the whole dose curve; as a rule, active = well fitted curve in the direction sought with a large enough effect; inconclusive = small, poorly fitted or top-dose-only effect, or another doubt; inactive = no such curve, though single readings can be large; an effect the other way counts as inactive or inconclusive.

Sequence of 3',5'-cyclic-AMP phosphodiesterase 4B (Homo sapiens) (Q07343 whole entry, looked up): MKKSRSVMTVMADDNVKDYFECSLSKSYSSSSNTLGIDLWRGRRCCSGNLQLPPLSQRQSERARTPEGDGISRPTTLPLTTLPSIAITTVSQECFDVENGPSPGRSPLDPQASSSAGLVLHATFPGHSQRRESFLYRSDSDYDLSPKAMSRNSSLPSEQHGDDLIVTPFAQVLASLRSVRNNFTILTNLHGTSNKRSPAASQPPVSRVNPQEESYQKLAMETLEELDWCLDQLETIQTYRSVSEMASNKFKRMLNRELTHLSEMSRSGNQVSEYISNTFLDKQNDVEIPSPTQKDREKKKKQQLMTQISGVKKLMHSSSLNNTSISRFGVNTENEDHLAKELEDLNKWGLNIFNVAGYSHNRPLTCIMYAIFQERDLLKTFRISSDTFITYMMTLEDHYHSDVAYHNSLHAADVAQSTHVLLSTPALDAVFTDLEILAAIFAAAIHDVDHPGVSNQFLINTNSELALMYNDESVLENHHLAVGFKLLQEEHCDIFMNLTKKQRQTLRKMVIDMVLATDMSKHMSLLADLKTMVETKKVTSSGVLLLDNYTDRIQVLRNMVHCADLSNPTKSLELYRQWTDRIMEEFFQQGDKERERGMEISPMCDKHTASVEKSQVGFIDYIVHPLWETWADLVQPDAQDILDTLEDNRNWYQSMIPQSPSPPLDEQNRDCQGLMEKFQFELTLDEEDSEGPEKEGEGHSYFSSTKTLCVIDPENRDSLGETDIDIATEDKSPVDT
Sequence of Ubiquitin carboxyl-terminal hydrolase 1 (Homo sapiens) (O94782 whole entry, looked up): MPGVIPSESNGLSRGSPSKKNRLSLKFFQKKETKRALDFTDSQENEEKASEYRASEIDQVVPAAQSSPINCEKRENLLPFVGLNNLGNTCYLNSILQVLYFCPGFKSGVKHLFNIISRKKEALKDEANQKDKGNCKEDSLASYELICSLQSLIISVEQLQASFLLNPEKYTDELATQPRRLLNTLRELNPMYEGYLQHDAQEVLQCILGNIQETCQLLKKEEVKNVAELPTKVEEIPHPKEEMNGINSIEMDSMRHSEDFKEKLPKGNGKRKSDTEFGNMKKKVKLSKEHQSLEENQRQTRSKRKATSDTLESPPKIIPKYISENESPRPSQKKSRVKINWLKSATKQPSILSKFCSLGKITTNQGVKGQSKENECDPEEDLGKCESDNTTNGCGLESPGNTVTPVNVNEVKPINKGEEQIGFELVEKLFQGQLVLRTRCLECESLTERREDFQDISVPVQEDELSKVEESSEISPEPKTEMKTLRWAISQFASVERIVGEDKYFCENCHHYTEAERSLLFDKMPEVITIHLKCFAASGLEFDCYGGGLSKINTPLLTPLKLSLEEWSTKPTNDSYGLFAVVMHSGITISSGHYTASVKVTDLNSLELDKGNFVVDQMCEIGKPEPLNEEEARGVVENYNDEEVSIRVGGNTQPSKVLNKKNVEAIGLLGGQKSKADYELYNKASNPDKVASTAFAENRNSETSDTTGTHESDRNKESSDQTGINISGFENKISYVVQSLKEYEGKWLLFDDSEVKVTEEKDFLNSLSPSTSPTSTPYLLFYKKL
Sequence of Cytochrome P450 1A2 (Homo sapiens) (P05177 whole entry, looked up): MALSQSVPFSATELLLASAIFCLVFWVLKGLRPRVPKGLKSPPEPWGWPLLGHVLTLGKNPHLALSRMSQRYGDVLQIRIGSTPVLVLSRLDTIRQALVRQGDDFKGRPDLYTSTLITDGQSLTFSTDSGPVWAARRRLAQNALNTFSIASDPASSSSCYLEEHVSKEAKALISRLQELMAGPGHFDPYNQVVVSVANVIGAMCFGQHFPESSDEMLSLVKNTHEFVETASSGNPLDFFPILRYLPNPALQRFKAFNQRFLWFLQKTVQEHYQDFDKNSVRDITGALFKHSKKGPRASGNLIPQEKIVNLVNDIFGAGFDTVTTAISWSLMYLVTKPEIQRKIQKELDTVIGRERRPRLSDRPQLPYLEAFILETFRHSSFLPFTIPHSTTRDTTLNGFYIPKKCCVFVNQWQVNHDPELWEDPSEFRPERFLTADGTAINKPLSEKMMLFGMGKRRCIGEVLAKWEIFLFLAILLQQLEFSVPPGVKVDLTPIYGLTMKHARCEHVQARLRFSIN
Sequence of Cytochrome P450 3A4 (Homo sapiens) (P08684 whole entry, looked up): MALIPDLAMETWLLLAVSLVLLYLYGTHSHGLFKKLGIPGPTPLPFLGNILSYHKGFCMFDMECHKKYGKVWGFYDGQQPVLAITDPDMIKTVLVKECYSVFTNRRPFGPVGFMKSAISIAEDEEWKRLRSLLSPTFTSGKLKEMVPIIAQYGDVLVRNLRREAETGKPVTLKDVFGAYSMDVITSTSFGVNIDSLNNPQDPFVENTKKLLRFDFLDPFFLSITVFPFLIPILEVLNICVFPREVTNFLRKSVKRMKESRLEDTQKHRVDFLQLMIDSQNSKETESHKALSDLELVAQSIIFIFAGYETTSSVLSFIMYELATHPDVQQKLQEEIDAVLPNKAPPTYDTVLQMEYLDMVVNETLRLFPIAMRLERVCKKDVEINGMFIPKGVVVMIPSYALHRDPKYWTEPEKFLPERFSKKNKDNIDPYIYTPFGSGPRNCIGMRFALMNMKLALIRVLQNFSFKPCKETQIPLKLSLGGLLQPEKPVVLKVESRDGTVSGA
Sequence of Cytochrome P450 2C19 (Homo sapiens) (P33261 whole entry, looked up): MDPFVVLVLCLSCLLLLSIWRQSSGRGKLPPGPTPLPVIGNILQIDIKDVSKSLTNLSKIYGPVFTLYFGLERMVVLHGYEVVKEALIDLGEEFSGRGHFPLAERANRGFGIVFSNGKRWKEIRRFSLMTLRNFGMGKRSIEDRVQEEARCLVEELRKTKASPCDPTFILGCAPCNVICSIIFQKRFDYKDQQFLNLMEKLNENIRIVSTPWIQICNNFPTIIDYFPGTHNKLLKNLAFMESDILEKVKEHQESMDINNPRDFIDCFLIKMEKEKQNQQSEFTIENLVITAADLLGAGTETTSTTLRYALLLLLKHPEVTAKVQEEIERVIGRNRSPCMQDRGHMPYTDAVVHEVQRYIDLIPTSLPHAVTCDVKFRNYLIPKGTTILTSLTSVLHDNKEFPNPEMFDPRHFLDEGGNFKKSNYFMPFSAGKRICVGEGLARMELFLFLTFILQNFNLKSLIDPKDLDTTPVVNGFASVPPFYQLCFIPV

Regarding `COc1cccc(Nc2ncc3ncc(=O)n(C[C@H]4CCCO4)c3n2)c1`, the Potency is greater than 11.4 µM in [1]; greater than 9.22 µM in assay [2]; greater than 46 µM in assay [3]; 1.41 µM (active) in [6]; 1.58 µM (active) in assay [7]; 0.794 µM (active) in assay [8]. For the same compound, the Potency result in assay [4], in assay [5] and in [9] was “inactive” throughout. The outcome in [10] was inactive.
Consider `O=c1c(-c2ccc(F)cc2)nc2cnc(Oc3cccc(Cl)c3)nc2n1C[C@H]1CCCO1`, for which the Potency in [1] is greater than 11.4 µM; in [2], greater than 9.22 µM; in assay [3], greater than 46 µM. In addition, in [11], the activity change, negative = inhibition is -18.3%. Also, in assay [12], the activity, negative = inhibition was -26%. Moreover, the Potency entry in assay [4], in assay [5], in assay [13], in assay [6], in assay [7] and in assay [8] was “inactive” throughout. For the same compound, in assay [9], the Potency entry is “inactive”. The result in assay [10] was inactive.
Regarding `COc1ccc(CNc2ccnc(-c3ccc(N(C)C)cc3)n2)c(OC)c1`, the results for the activity change, negative = inhibition in assay [14] and in assay [11] were 8.69% and -3.37%, respectively. Besides, the Potency in [15] was 3.16 µM (active); in assay [2] it was greater than 46 µM; in [3], greater than 46 µM. The activity, negative = inhibition in assay [12] is -13.6%. Besides, the Potency entry in assay [4], in [5], in assay [13], in assay [6], in [7] and in assay [8] was “inactive” each time. Further, the Potency result in [9] is “inactive”. Further, the result in assay [10] was inactive.
Regarding `O=c1c(-c2ccccc2)nc2cnc(N3CCOCC3)nc2n1Cc1ccc(F)cc1`, the Potency is greater than 11.4 µM in assay [1], 20 µM (active) in [15], greater than 9.22 µM in [2] and greater than 46 µM in assay [3]. Besides, the Potency result in assay [4], in assay [6], in assay [7], in [8] and in assay [9] was “inactive” each time. Further, the result in assay [10] was inactive.
For `CN1CCN(c2ncc3nc(-c4cn(C)c5ccccc45)c(=O)n(CCc4ccccc4)c3n2)CC1`, the Potency is greater than 11.4 µM in assay [1], greater than 9.22 µM in assay [2], greater than 46 µM in assay [3] and 3.16 µM (active) in [16]. Also, the Potency entry in assay [15], in assay [4], in assay [5], in assay [13], in assay [6] and in assay [7] was “inactive” each time. Besides, the Potency entry in assay [8] and in [9] was “inactive” throughout. Moreover, the result in assay [10] was inactive.
Consider `COc1cccc(-c2nccc(N(C)Cc3ccco3)n2)c1`, for which the activity change, negative = inhibition in assay [14] was -11.4%; in assay [11] it was -1.32%. The Potency in [15] is 0.631 µM (active); in assay [2] it was greater than 46 µM; in assay [3] it was greater than 46 µM; in assay [17] it was 1.26 µM (active); in assay [18], 5.01 µM (active); in assay [6], 8.91 µM (active). Moreover, the Potency in assay [7] is 8.91 µM (active); in assay [8] it was 7.94 µM (active). Moreover, the activity, negative = inhibition in [12] is -2.39%. For the same compound, the Potency entry in assay [4], in assay [5] and in assay [13] was “inactive” each time. For the same compound, the activation in assay [16] is -11.6%. The outcome in [10] was inactive.
With `c1cncc(-c2ccc3ncnc(NCCN4CCOCC4)c3c2)c1`, the Potency is greater than 11.4 µM in assay [1]; 1 µM (active) in assay [15]; greater than 46 µM in assay [2]; greater than 46 µM in assay [3]; 15.8 µM (active) in assay [6]; 17.8 µM (active) in assay [7]. Moreover, the activity change, negative = inhibition in assay [14] was -1.94%; in [11], 26%. Further, the activity, negative = inhibition in assay [12] was 2.95%. The Potency result in assay [4], in [5], in assay [13] and in [9] was “inactive” throughout. Also, the result in assay [10] was inactive.
